Results published in the GenesisPotency data set.
Out of some 1,300 compounds screened, about 55 (4%) were called active.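 How the source made its calls: active means fitted EC50 between 10 nM and 100 µM, Hill slope size 0.5 to 2, real signal loss, low interference; inactive means the rest.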 Not all results are given here. Results with a measured potency or affinity are listed apart.

Target: Ras-related C3 botulinum toxin substrate 1, Mus musculus (UniProt P63001)
Experiment: inhibitors of activated mutant Rac1 GTP binding, dose response, biochemical, multiplex, GST-Rac1 beads, Bodipy-FL-GTP, flow cytometry (AID 1339)

Q: `COC(=O)c1cccc(NC(=O)c2nn(C)c(=O)c3ccccc23)c1` was tested. Which outcome did it give?
A: inactive

Q: How did the outcome turn out when `Cc1ccc(C)c(N(CC(N)=O)S(C)(=O)=O)c1` was run?
A: inactive

Q: With `Cc1nc2ccc(NC(=O)COc3ccccc3)cc2s1` as the compound, how does the outcome read?
A: inactive

Q: `CCOC(=O)Cn1c(=O)c2c(nc(N3CCCCC3)n2C)n(C)c1=O` was tested. Which outcome did it give?
A: inactive

Q: Which outcome does the source give for `Cc1cccc(CNc2nc(C)ccc2C(=O)O)c1` here?
A: inactive

Q: How did the outcome turn out when `CCc1ccccc1NCc1sc(C(=O)O)cc1C` was run?
A: inactive

Q: `O=C(O)c1ccc(CNCc2ccc(F)cc2)s1` was tested. Which outcome did it give?
A: inactive

Q: With `Cc1cc(C(F)F)n2nc(C(=O)Nc3ccc(S(=O)(=O)N4CCCCCC4)cc3)nc2n1` as the compound, how does the outcome read?
A: inactive

Q: Which outcome does the source give for `CCC(=O)c1ccc(OCC(=O)O)c(OC)c1` here?
A: inactive

Q: How did the outcome turn out when `O=C(CNC(=O)c1ccco1)OCN1C(=O)c2ccccc2C1=O` was run?
A: inactive

Q: For `COc1ccc(CCNC(=O)C2CCCN2C(=O)NC2CCCCC2)cc1OC` (configuration not stated), which outcome is on record?
A: inactive

Q: `CC(C)(C)NC(=O)CSc1nccn1Cc1ccccc1` was tested. Which outcome did it give?
A: inactive

Q: `CCCCNC(=O)c1cc([N+](=O)[O-])[nH]n1` was tested. Which outcome did it give?
A: inactive

Q: Which outcome does the source give for `Nc1nc(CN2CCN(c3ccccc3F)CC2)nc(N2CCCc3ccccc32)n1` here?
A: inactive

Q: `COc1cccc(OCc2c(C)cccc2C)c1C(=O)O` was tested. Which outcome did it give?
A: inactive

Q: How did the outcome turn out when `CCn1c2ccccc2c2nc3cc(C(=O)O)ccc3nc21` was run?
A: inactive

Q: Which outcome does the source give for `COc1cccc(NC(=O)NCCCN2CCN(c3ccc(F)cc3)CC2)c1` here?
A: inactive

Q: With `Cc1nn(-c2ccc(F)cc2)c(Cl)c1/C=C(\CCC(=O)O)c1nc2ccccc2s1` as the compound, how does the outcome read?
A: inactive

Q: How did the outcome turn out when `Cn1c(=O)cc(N2CCOCC2)[nH]c1=O` was run?
A: inactive

Q: How did the outcome turn out when `Cc1cc2nc3c(=O)n(C4CCCCC4)c(=O)[nH]c3nc2cc1N` was run?
A: inactive

Q: How did the outcome turn out when `CNC(=O)C(C)NS(=O)(=O)c1ccc(F)cc1` (configuration not stated) was run?
A: inactive

Q: For `NC(=O)COC(=O)c1cccc2c1-c1ccccc1C2=O`, which outcome is on record?
A: inactive

Q: Which outcome does the source give for `O=C(O)c1cc([N+](=O)[O-])ccc1NCc1ccccc1Cl` here?
A: inactive

Q: How did the outcome turn out when `COc1cc(-c2cc(=O)c3c(O)cc(O)cc3o2)ccc1O` was run?
A: inactive

Q: With `O=C(Cc1ccc(Nc2nc(=S)[nH]c3ccccc23)cc1)NC1CCCCC1` as the compound, how does the outcome read?
A: inactive

Q: With `Cc1cc(C(F)(F)F)c(C#N)c(SCC(=O)Nc2nc3ccccc3s2)n1` as the compound, how does the outcome read?
A: inactive

Q: `O=C(CSc1n[nH]c(=O)[nH]c1=O)N/N=C/c1ccccc1` was tested. Which outcome did it give?
A: inactive

Q: `O=C1CN=C(c2ccccc2)c2cc(Br)ccc2N1Cc1cc(=O)n2ccccc2n1` was tested. Which outcome did it give?
A: inactive

Q: `CC(C)[C@H](NC(=O)c1ccccc1)C(=O)OCC(=O)NCCc1ccc(F)cc1` was tested. Which outcome did it give?
A: inactive

Q: For `O=C(NCc1cccs1)c1cccn2c(=O)c3sccc3nc12`, which outcome is on record?
A: inactive

Q: For `Cc1cc(C)cc(C(=O)N(NC(=O)Nc2ccc(Cl)cc2)C(C)(C)C)c1`, which outcome is on record?
A: inactive

Q: Which outcome does the source give for `Cn1c(NC(=S)Nc2ccccc2)nc2ccccc21` here?
A: inactive
